# Records with an inconclusive call do not appear. Unmarked numbers belong to inactive results. Calls come from the whole dose curve; as a rule, active = well fitted curve in the direction sought with a large enough effect; inconclusive = small, poorly fitted or top-dose-only effect, or another doubt; inactive = no such curve, though single readings can be large or run the other way. Numbered stars: 1 amine (or outer) side, 2 acyl side, 3 side chain; on linkers, the order of the positions; unused ones are H or OH. Bridge positions count the residues as written; N and C are the ends. Square brackets hold non-standard residues; d marks the D form. Peptide text beside a SMILES is read from it. * marks the point of attachment. ξ: configuration not given here. Phe(3R-OH) = O=C([C@@H](N[*:1])[C@H](O[*:3])c1ccccc1)[*:2]; NMeTrp(4-OMe) = CN[C@@H](Cc1c[nH]c2cccc(OC)c12)C(=O)O; ξThr(3R)(O-yl) = C[C@@H](O[*:3])C(N[*:1])C(=O)[*:2]; NMeThr(3ξ) = CN[C@H](C(=O)O)C(C)O; NMeL = CN[C@@H](CC(C)C)C(=O)O; NMeV = CN[C@H](C(=O)O)C(C)C; ξIle = CC[C@H](C)C(N)C(=O)O; Octanoyl = CCCCCCCC(=O)*; ξV = CC(C)C(N)C(=O)O
# Test: qHTS for activators of dead-cell proteases activity screened against the NCATS CANVASS Library (AID 1347392);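 note: luminescence from protease leaking out of membrane-damaged cells cleaving impermeant substrate; 0% is about no effect; rising signal means more cytotoxicity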
# Conditions: HepG2 cytotoxicity, dead-cell protease luminescence, 5 h; series mostly up to 46.1 µM; activation (cytotoxicity): at the top concentration
# Description: Natural products and their derivatives continue to be wellsprings of nascent therapeutic potential. However, many laboratories have limited resources for biological evaluation, leaving their previously isolated or synthesized compounds largely or completely untested. To address this issue, the Canvass library of natural products was assembled (https://tripod.nih.gov/canvass), in collaboration with academic and industry researchers, for quantitative high-throughput screening (qHTS) across a diverse set of cell-based and biochemical assays. The pure (>85% purity by liquid chromatography/mass spectrometry [LC/MS]) Canvass library of 346 natural products were submitted by 45 academic laboratories and companies around the world. We collected pure natural products to circumvent deconvolution and structure elucidation due to time and resource limitations. The library was formatted into 1536-well plates and evaluated in 50 qHTS (in an 11-pnt concentration series) bioassays with broad scope of disease-relevant mechanisms. The resulting data set from 50 different assays was then systematically analyzed to identify overall trends and specific natural products with interesting biological activities. Reported herein are the results of each individual qHTS and their corresponding assay protocol. This cytotoxicity assay measures dead-cell protease activity (proteases are released from cells that have lost membrane integrity). A luminogenic cell-impermeant peptide substrate (AAF-aminoluciferin) is used to measure dead-cell protease activity. The amount of luminescence directly correlates with the percentage of cells undergoing cytotoxic stress. National Center for Advancing Translational Sciences (NCATS), Rockville, MD National Institute of Health (NIH), Bethesda, Maryland
# Protease-screen assay protocol: 1. In a white-solid bottom 1536-well plate, 5 uL of HepG2 cell suspension was dispensed using a Multidrop Combi (Thermo Fisher Scientific) at a final concentration of 2000 cells / well. 2. The assay plates were incubated for 18 hours at 37C, 5% CO2 to acclimate and attach. 3. […] of compounds (in DMSO; columns 5-48), vehicle control DMSO, and positive control were pin transferred into the assay plates using the Kalypsis pin tool (Wako USA) equipped with a 1536-well pin heads. This yields a final CANVASS compound concentration of 0.4 nM - 95 uM. 4. The assay plates were incubated for 5 hours at 37C, 5% CO2. 5. After compound treatment, 5 uL per well of CytoTox-Glo (Promega) reagent was added using the BioRAPTR dispenser. 6. The assay plates were incubated for 15 min at room temperature. 7. The luminescence readout was obtained using the ViewLux plate reader (PerkinElmer) using a clear emission filter, 2x binning, 1 sec exposure settings.
row,Structure (SMILES),activation (cytotoxicity)
1,O=C1c2c(O)cc(O)cc2O[C@@H](c2ccc(O)cc2)[C@@H]1c1c(O)cc(O)c2c(=O)cc(-c3ccc(O)c(O)c3)oc12,3.09%
2,CCCCCCCCC[C@@H]1C[C@@H]2CC[C@H]3[C@@H](C(=O)OCCCCN=C(N)N)[C@@H](C)N=C(N1)N23,3.15% [at 27.5 µM]
3,CC12C[C@]3(O)O[C@@H](O1)[C@]1(COC(=O)c4ccccc4)[C@@H]3CC21OC1OC(CO)C(O)C(O)C1O (stereo not given in full),2.31%
4,C[C@@H](CCC[C@]1(C)C(=O)C=C[C@]23C[C@H]4C[C@H](O[C@@]4(C)C2)C31)C(=O)N[C@@H](CO)C(=O)O (stereo not given in full),1.59%
5,COc1ccc([C@@H]2c3cc(OC)c(OC)cc3C(=O)[C@H](C)C2C)cc1OC (stereo not given in full),-0.488% [at 9.19 µM]
6,CO[C@H]1/C=C/CC[C@@H](S[C@@H]2O[C@H](CO)[C@@H](O)[C@H](O)[C@H]2O)CC(=O)O[C@@H](/C(C)=C/[C@H](C)C(=O)CCCC2CC(=O)NC(=O)C2)[C@@H](C)[C@@H]1O,1.36%
7,Oc1ccc(C2c3c(O)cc(O)cc3[C@@H]3C(c4ccc(O)cc4)c4c(O)cc(O)cc4[C@H]23)cc1 (stereo not given in full),-1.52%
8,C[C@@]12C[C@@H](C[C@H]3C(=O)O[C@@H](c4ccoc4)[C@H](OC(=O)c4ccccc4)[C@@H]31)OC2=O,-0.445%
9,CC[C@H](C)C(NC(=O)[C@@H](NC)C(C)C)C(=O)NC1C(=O)N(C)[C@@H](C(C)O)C(=O)N[C@@H](C(C)C)C(=O)N(C)[C@@H](CC(C)C)C(=O)NC(C(C)C)C(=O)N(C)[C@@H](C(C)C)C(=O)N(C)[C@@H](Cc2c[nH]c3cccc(OC)c23)C(=O)N[C@@H](C(C)C)C(=O)N[C@@H]([C@H](O)c2ccccc2)C(=O)N[C@@H](C(C)C)C(=O)O[C@@H]1C (stereo partly drawn) (H-[NMeV][ξIle][ξThr(3R)(O-yl)][NMeThr(3ξ)]V[NMeL][ξV][NMeV][NMeTrp(4-OMe)]V[Phe(3R-OH)]V; ester 3-C),3.84%
10,CO[C@@H]1[C@H](O)[C@@H](C)O[C@@H](OC[C@@H]2C(C)OC(=O)/C=C/[C@H](C)C(O[C@@H]3O[C@H](C)CC4(OC(=O)O[C@@H]4C)C3O)[C@@H](C)CC(C)C(=O)CC[C@H]3OC23)[C@@H]1OC (stereo not given in full),1.24%
11,CO[C@@H]1C[C@@H](C[C@H]2CC[C@H](C)[C@H]([C@@H](C)C(=O)O)O2)O[C@]2(O[C@](C)([C@H]3CC[C@@](C)([C@@H]4O[C@@H]([C@H]5O[C@](C)(O)[C@H](C)C[C@@H]5C)C[C@@H]4C)O3)C[C@H]2C)[C@@H]1C,4.37%
12,O=C(OC1Cc2c(O)cc(O)cc2OC1c1cc(O)c(O)c(O)c1)c1cc(O)c(O)c(O)c1 (stereo not given),-1.42%
13,CC(=O)NC[C@@H]1O[C@H](CC/C=C(C)/C(C)=C/C=O)[C@H](C)C[C@H]1O,3.84%
14,OCc1ccc2ocnc2c1,-1.44%
15,COc1cc(/C=C/C(=O)O)ccc1O,0.865%
16,C[C@@H]1O[C@H](c2c(O)cc(O)c3c(=O)cc(-c4ccc(O)cc4)oc23)[C@H](O)[C@H](O)[C@H]1O,1.57%
17,C=C1C[C@@]23C=CC(=O)[C@@](C)(CCC(=O)Nc4c(O)ccc(C(=O)O)c4O)C2C[C@@H]1CC3O (stereo not given in full),-0.809%
18,CN1C(=O)C2C(N=CN2C)N(C)C1=O (stereo not given),-0.127%
19,CN1CCc2cc3c(c4c2[C@H]1[C@@H](O)c1ccccc1-4)OCO3,2.12%
20,O=C(O)CC1OC(=O)c2c(O)cccc21 (stereo not given),0.786%

row,Structure (SMILES),activation (cytotoxicity)
1,CCCCCCCC(=O)N[C@@H](CC(C)C)C(=O)N[C@H](C=O)CCC(=O)O (Octanoyl-Leu-Glu-aldehyde),2.61%
2,C=C(C)C(=O)O[C@H]1C[C@H](C)[C@@H](OC(C)=O)CC[C@@]2(C)O[C@@H]2[C@H]2OC(=O)C(COC(C)=O)=C12,-3.51%
3,C=C1C[C@@]23C=CC(=O)[C@@](C)(CCCC(C)C(=O)O)[C@@H]2C[C@@H]1CC3 (stereo not given in full),2.43%
4,C=C[C@@]1(C)CC[C@@H]([C@H](C)C(=O)/C=C/C(C)C)O1,-1.32%
5,O=C1C[C@@H](c2ccc(O)c(-c3c(O)cc(O)c4c3O[C@H](c3ccc(O)cc3)CC4=O)c2)Oc2cc(O)cc(O)c21,2.13% [at 27.5 µM]
6,CC(O)/C=C/C1(O)C(C)(C)CC(O)CC1(C)O (stereo not given),1.01%
7,CC(C)(Br)[C@@H](Cl)C[C@H](Br)[C@](C)(Cl)/C=C/Br,-1.22%
8,C[C@H]1C[C@@H]([C@@H]2CC[C@]34O[C@H](CC[C@@]35C[C@H](C)C(=O)O5)CN24)OC1=O,4.16%
9,O=c1cc(-c2ccc(O)c(O[C@@H]3O[C@H](CO)[C@@H](O)[C@H](O)[C@H]3O)c2)oc2cc(O[C@@H]3O[C@H](CO)[C@@H](O)[C@H](O)[C@H]3O)cc(O)c12,-0.653%
10,CCC1=C2CCCN3C(=O)O[C@H]([C@H]1OC(C)=O)[C@H]23,0.265%
11,C=C(C)CC[C@H](Cc1c(O)cc(O)c2c1O[C@H](c1ccc(O)cc1O)CC2=O)C(=C)C,1.82%
12,Oc1ccc(/C=C2/c3cc(O)cc(O)c3C(c3ccc(O)cc3)[C@H]2c2cc(O)cc(O)c2)cc1 (stereo not given in full),-2.28%
13,C/C1=C\CC(=O)/C=C/C=C\c2csc(n2)[C@@H](C)NC(=O)C[C@@](S)([C@@H](C)C(=O)O)CC1,2.14%
14,C/C=C/c1cc(OC)c2c(c1)[C@@H](C)[C@H](c1ccc(O)c(OC)c1)O2,1.32%
15,C/C(=C\[C@H](C)C(=O)CCCC1CC(=O)NC(=O)C1)[C@@H]1OC(=O)/C=C/CC/C=C/C[C@@H](O)[C@@H]1C,5.22%
16,C=C[C@]1(C)CC[C@@H]([C@H](C)C(=O)OCC)O1,1.52% [at 27.5 µM]
17,CC1(C)[C@H](Br)CC[C@]23C[C@]4(C)C(=O)CC12C[C@H]34,-0.414%
18,C[C@@H](O)[C@H]1OC(=O)C=C2[C@]3(C)[C@H]4[C@H](OC(=O)[C@@]4(C)[C@@H](O)[C@H]4O[C@H]43)[C@H]3O[C@@]231,-1.04%
19,O=C(O)Cc1c[nH]c2ccccc12,4.03%
20,CC(=O)[C@@H]1[C@@H](O)C[C@H]2[C@]3(C)CC[C@H]4C(C)(C)CCC[C@]4(CO)[C@H]3C[C@H]3OC(=O)[C@@H]1[C@@]32C,-0.381%
